Assay results reported in PubChem BioAssay (Tox21).
Values without a mark were called inactive. Inconclusive results are not listed. Entries that show only a call come without a potency. Calls of active or inactive are those of the source. Unless noted, calls come from the whole dose curve; as a rule, active = well fitted curve in the direction sought with a large enough effect in the repeat runs; inconclusive = weak or mixed curves; inactive = no such curve, though single readings can be large; an effect the other way counts as inactive or inconclusive.

Experiments:
[1] = qHTS assay to identify small molecule antagonists of the androgen receptor (AR) signaling pathway using the MDA cell line in the presence of 0.5 nM R1881 - cell viability counter screen (AID 1259242); note: nearly all actives have a fitted effect of over 45% in size; note: potency is the fitted concentration of half-maximal effect
Outline: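 R1881 at 0.5 nM final stimulated MDA-kb2 cells during 16 hr compound treatment at 37C. Cytotoxicity read: CellTiter-Fluor fluorescence after 30 min.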

[2] = target: Estrogen receptor (Homo sapiens) (UniProt P03372); test: qHTS assay to identify small molecule antagonists of the estrogen receptor alpha (ER-alpha) signaling pathway using the BG1 cell line in the presence of 0.1 nM 17-beta-estradiol (AID 1259244); note: nearly all actives have a fitted effect of over 50% in size; note: potency is the fitted concentration of half-maximal effect
Outline: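 VM7Luc4E2; 4xERE-luciferase; 0.1 nM E2 final; 22 h co-incubation, 37C; ONE-Glo luminescence after 30 min at room temperature.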

[3] = qHTS assay to identify small molecule HDAC inhibitors (AID 1259364);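 note: wild-type HCT-116 cells with endogenous class I/II HDAC activity; top concentration of the series differs between compounds; nearly all actives have a fitted effect of over 45% in size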
Outline: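 Relative class I and II HDAC activity is taken from the luminogenic signal in HCT-116 cells, with compound exposure 2 hr and reagent development 30 min at room temperature.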

[4] = qHTS assay to identify small molecule HDAC inhibitors - cell viability counter screen (AID 1259365); note: nearly all actives have a fitted effect of over 50% in size; note: potency is the fitted concentration of half-maximal effect
Outline: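 Wild-type HCT-116 cells were seeded at 1,500 per well, incubated overnight at 37 C, then exposed to compounds in DMSO for 2hr. Viability was read by CellTiter-Glo luminescence after 30min at room temperature.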

[5] = qHTS assay to identify small molecule agonists of the sonic hedgehog signaling (Shh) pathway - cell viability counter screen (AID 1259366); note: nearly all actives have a fitted effect of over 50% in size; note: potency is the fitted concentration of half-maximal effect
Outline: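 NIH/3T3-derived 3T3 Gli1-Luc cells (stable Gli1-responsive firefly luciferase reporter) were seeded, rested 4 hr at 37 C/5% CO2, then exposed to compounds in DMSO for 24 hr; viability was read by CellTiter-Fluor fluorescence in the same wells.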

[6] = qHTS assay to identify small molecule antagonists of the sonic hedgehog signaling (Shh) pathway - cell viability counter screen (AID 1259367); note: nearly all actives have a fitted effect of over 55% in size; note: potency is the fitted concentration of half-maximal effect
Outline: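 After a 4 hr settling period, 3T3 Gli1-Luc cells were treated with DMSO-dissolved chemicals and conditioned medium, kept 24 hr at 37C in 5% CO2, and assayed for viability by CellTiter-Fluor fluorescence following 1 hr reagent incubation.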

[7] = qHTS assay to identify small molecule agonists of the sonic hedgehog signaling (Shh) pathway (AID 1259368; calls by dose curve; note: series mostly up to about 92 µM; nearly all actives have a fitted effect of over 15% in size)
Outline: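 Mouse fibroblast (NIH/3T3) reporter cells with stably integrated Gli1-Luc were treated 24 hr with compound; firefly luciferase luminescence served as the read-out.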

[8] = qHTS assay to identify small molecule antagonists of the sonic hedgehog signaling (Shh) pathway (AID 1259369; calls by dose curve; note: nearly all actives have a fitted effect of over 45% in size; note: potency is the fitted concentration of half-maximal effect)
Outline: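 Conditioned medium drives Shh signalling in 3T3Gli1-Luc cells; compounds in DMSO co-applied, 24hr at 37 C, then luciferase luminescence.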

[9] = qHTS assay to identify small molecule agonists of the androgen receptor (AR) signaling pathway in the presence of an antagonist - cell viability counter screen (AID 1259379); note: nearly all actives have a fitted effect of over 25% in size; note: potency is the fitted concentration of half-maximal effect
Outline: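 A CellTiter-Fluor read-out measured viability of MDA-kb2 reporter cells (MMTV promoter with AR and GR response elements). Treatment: nilutamide 3.0uM final with compounds at 15 concentrations, 16 hr, 37C, 0% CO2.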

[10] = qHTS assay to identify small molecule agonists of the estrogen receptor beta (ER-beta) signaling pathway - cell viability counter screen (AID 1259380); note: nearly all actives have a fitted effect of over 30% in size; note: potency is the fitted concentration of half-maximal effect
Outline: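 Cells used were ER-beta-UAS-bla HEK293T in medium with 2% charcoal-stripped FBS. They were treated for 16 hr at 37C. Viability came from CellTiter-Glo luminescence.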

[11] = qHTS assay to identify small molecule antagonists of the estrogen receptor beta (ER-beta) signaling pathway - cell viability counter screen (AID 1259382); note: nearly all actives have a fitted effect of over 55% in size; note: potency is the fitted concentration of half-maximal effect
Outline: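 Agonist-stimulated (1nM E2) ER-beta-UAS-bla HEK293T cells are incubated with library compounds for 16 hr at 37C. Cell viability is then assessed in the reporter-assay wells by adding CellTiter-Glo and reading luminescence after 30 min.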

[12] = target: Estrogen receptor (Homo sapiens) (UniProt P03372); test: qHTS assay to identify small molecule agonists of the estrogen receptor alpha (ER-alpha) signaling pathway in the presence of an antagonist (AID 1259383; calls by dose curve; note: top concentration of the series differs between compounds; nearly all actives have a fitted effect of over 15% in size)
Outline: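 Using VM7Luc4E2 cells seeded 24hr before treatment, antagonist ICI-182,780 (10.0nM final) was added, followed by compounds at 15 concentrations. Plates incubated 22hr; ONE-Glo luminescence quantified reporter activity.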

[13] = qHTS assay to identify small molecule agonists or antagonists of the thyroid stimulating hormone receptor (TSHR) signaling pathway - wild type cell line counter screen (AID 1259384; calls by dose curve)
Outline: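 Wild-type HEK293 cells were plated 18 h at 37 C/5% CO2, pin-dosed with compound plus Ro20-1724 medium, held 30 min at room temperature, then given cAMP-d2 and anti-cAMP-cryptate; fluorescence was read after 1 h. Fifteen concentrations, triplicate.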

[14] = target: Thyrotropin receptor (Homo sapiens) (UniProt P16473); test: qHTS assay to identify small molecule antagonists of the thyroid stimulating hormone receptor (TSHR) signaling pathway (AID 1259385; calls by dose curve; note: nearly all actives have a fitted effect of over 20% in size; note: potency is the fitted concentration of half-maximal effect)
Outline: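 TSHR-HEK293 cells were plated and held 18 h at 37C/5% CO2, then given compound plus Ro20-1724 and stimulated with TSH at 1.5 ng/mL final. After 30 min at room temperature, cAMP was detected with cAMP-d2/anti-cAMP-cryptate (1 h) by fluorescence.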

[15] = target: Estrogen receptor beta (Homo sapiens) (UniProt Q92731); test: qHTS assay to identify small molecule agonists of the estrogen receptor beta (ER-beta) signaling pathway (AID 1259377; active = well fitted activation curve with a large enough effect in the signal ratio in the repeat runs, not every such curve was filed as active; the % refers to the signal ratio)
Outline: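 ER-beta-UAS-bla HEK293T (GripTite) cells carrying a UAS-driven beta-lactamase reporter, in medium with 2% charcoal-stripped FBS, were exposed to compounds for 16 hr at 37C; LiveBLAzer B/G FRET substrate was then added and fluorescence read after 2 hours at room temperature.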

[16] = target: Estrogen receptor beta (Homo sapiens) (UniProt Q92731); test: qHTS assay to identify small molecule antagonists of the estrogen receptor beta (ER-beta) signaling pathway (AID 1259378; active = well fitted inhibition curve with a large enough effect in the signal ratio in the repeat runs, not every such curve was filed as active; the % refers to the signal ratio)
Outline: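 ER-beta-UAS-bla HEK293T (GripTite) cells in 2% charcoal-stripped FBS medium were preincubated 6 hr at 37C, dosed with compound, then stimulated with 1 nM E2 (final) for 16 hr; beta-lactamase reporter read by B/G FRET fluorescence after 2 hr substrate loading.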

[17] = qHTS assay to identify small molecule phospholipidosis (PLD) inducers (AID 1259344; active = well fitted curve in the direction sought with a large enough effect; an effect the other way counts as inactive or inconclusive)
Outline: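 HepG2 cells grown on collagen I take up LipidTOX Red while exposed to compound for 24 h; after fixation they are imaged at 20x and pit metrics are extracted.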

[18] = target: Androgen receptor (Homo sapiens) (UniProt P10275); test: qHTS assay to identify small molecule antagonists of the androgen receptor (AR) signaling pathway using the MDA cell line in the presence of 0.5 nM R1881 (AID 1259243); note: potency is the fitted concentration of half-maximal effect; nearly all actives have a fitted effect of over 50% in size
Outline: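 We exposed MDA-kb2 cells to compounds under 0.5 nM R1881 stimulation for 16 hr at 37C and quantified MMTV-driven luciferase by luminescence.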

[19] = target: Androgen receptor (Homo sapiens) (UniProt P10275); test: qHTS assay to identify small molecule agonists of the androgen receptor (AR) signaling pathway in the presence of an antagonist (AID 1259381; calls by dose curve; note: nearly all actives have a fitted effect of over 15% in size)
Outline: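 Using human MDA-kb2 cells with an MMTV promoter–luciferase construct (AR and GR response elements), agonist activity is scored under 3.0uM nilutamide (final) co-treatment; 16hr incubation, 37C, luminescence readout via ONE-Glo.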

Chain of Thyrotropin receptor (Homo sapiens) (P16473 whole entry, looked up): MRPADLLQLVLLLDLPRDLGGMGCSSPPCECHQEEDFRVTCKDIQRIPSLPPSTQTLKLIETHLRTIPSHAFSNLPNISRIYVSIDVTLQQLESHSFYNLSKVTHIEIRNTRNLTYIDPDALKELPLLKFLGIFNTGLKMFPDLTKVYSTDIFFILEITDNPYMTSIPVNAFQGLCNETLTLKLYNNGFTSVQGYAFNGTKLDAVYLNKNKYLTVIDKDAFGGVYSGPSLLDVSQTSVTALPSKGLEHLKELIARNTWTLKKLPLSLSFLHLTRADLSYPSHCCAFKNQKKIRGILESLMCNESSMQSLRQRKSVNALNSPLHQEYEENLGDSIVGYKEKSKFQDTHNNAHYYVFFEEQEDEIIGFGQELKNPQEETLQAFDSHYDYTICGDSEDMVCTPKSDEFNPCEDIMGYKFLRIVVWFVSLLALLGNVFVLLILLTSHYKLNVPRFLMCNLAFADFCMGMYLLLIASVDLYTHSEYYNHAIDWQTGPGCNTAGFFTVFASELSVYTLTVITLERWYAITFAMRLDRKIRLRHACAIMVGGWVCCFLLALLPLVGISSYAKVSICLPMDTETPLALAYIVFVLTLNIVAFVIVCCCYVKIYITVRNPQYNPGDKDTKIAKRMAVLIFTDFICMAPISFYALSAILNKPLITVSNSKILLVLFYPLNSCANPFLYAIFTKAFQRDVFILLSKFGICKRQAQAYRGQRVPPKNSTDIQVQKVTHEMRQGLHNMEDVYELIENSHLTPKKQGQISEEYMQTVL
Chain of Estrogen receptor (Homo sapiens) (P03372 whole entry, looked up): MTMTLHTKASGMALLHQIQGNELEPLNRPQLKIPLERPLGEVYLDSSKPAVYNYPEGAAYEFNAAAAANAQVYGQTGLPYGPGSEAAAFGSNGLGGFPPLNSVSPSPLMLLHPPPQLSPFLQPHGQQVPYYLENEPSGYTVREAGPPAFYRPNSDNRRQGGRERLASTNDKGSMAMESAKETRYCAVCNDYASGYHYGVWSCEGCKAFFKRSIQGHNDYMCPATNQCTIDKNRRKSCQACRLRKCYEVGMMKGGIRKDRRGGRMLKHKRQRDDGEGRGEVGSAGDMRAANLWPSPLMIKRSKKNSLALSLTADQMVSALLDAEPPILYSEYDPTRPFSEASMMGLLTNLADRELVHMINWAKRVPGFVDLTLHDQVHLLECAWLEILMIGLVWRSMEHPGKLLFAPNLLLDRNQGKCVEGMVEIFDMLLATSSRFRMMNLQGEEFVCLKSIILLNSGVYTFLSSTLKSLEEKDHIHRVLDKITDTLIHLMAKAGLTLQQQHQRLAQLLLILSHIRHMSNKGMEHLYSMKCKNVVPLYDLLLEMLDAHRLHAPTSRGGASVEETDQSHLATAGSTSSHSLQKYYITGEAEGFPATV
Chain of Androgen receptor (Homo sapiens) (P10275 whole entry, looked up): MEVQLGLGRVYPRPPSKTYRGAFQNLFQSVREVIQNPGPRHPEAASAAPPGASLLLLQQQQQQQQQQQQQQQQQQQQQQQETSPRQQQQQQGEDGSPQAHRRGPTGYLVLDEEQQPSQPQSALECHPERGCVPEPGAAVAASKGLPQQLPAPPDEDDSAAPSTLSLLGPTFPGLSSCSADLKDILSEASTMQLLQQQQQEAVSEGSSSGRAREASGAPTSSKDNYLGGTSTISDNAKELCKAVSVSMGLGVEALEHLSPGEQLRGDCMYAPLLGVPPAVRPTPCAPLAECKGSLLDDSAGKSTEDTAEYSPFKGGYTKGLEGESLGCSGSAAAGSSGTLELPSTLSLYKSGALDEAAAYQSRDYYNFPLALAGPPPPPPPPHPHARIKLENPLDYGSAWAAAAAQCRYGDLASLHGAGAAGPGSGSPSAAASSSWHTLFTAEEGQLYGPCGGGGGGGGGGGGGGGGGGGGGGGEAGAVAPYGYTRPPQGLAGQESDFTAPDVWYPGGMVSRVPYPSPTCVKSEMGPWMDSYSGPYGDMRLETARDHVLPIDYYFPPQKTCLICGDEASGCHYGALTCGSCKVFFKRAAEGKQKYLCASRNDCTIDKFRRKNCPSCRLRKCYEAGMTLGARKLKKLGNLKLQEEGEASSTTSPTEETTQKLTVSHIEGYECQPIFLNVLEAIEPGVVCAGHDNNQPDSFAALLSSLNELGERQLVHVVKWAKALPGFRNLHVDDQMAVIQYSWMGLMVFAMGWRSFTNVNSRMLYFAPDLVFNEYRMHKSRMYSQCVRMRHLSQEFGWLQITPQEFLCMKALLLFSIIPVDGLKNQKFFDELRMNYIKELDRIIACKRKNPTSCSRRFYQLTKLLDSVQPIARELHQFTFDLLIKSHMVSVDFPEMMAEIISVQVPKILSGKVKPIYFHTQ
Chain of Estrogen receptor beta (Homo sapiens) (Q92731 whole entry, looked up): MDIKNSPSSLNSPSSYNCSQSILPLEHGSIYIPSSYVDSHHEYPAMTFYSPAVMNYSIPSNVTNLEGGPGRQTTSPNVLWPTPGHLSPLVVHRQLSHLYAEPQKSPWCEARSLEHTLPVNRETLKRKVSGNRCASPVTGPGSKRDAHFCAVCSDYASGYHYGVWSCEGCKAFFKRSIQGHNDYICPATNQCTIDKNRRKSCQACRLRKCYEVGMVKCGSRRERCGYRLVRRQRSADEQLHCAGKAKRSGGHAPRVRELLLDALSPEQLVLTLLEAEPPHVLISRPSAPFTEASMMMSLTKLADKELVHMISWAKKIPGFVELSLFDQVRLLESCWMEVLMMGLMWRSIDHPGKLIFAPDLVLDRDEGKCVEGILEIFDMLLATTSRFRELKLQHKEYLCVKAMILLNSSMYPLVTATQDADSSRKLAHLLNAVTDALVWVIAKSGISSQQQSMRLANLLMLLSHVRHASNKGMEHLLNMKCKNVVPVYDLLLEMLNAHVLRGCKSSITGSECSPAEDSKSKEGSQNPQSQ

| Structure (SMILES) | Potency [1] | Potency [2] | Potency [3] | Potency [4] | Potency [5] | Potency [6] | Potency [7] | Potency [8] | Potency [9] | Potency [10] | Potency [11] | Potency [12] | outcome [13] | Potency [14] | Potency [15] | Potency [16] | Potency [17] | Potency [18] | Potency [19] |
| --- | --- | --- | --- | --- | --- | --- | --- | --- | --- | --- | --- | --- | --- | --- | --- | --- | --- | --- | --- |
| CCC(C)(C)C1CCCCC1OC(C)=O (stereo not given) | inactive | inactive | inactive | inactive | inactive | inactive | inactive | inactive | inactive | inactive | inactive | inactive | inactive | inactive | – | – | – | – | – |
| CCCCCOC(=O)CCCC | inactive | inactive | inactive | inactive | inactive | inactive | inactive | inactive | inactive | inactive | inactive | inactive | inactive | inactive | inactive | inactive | – | – | – |
| CCCCCCCC/C=C\CCCCCCCCOCCO | 20 µM (active) | 2.51 µM (active) | inactive | inactive | – | 63.1 µM (active) | inactive | 14.1 µM (active) | 28.2 µM (active) | 28.2 µM (active) | 28.2 µM (active) | – | inactive | 89.1 µM (active) | – | – | – | – | – |
| CCCCCCCCOc1ccccc1C(=O)Nc1ccc(C(=O)OCC[N+](C)(CC)CC)cc1 | inactive | inactive | inactive | inactive | – | inactive | inactive | inactive | inactive | 23.7 µM (active) | 23.7 µM (active) | inactive | inactive | inactive | – | – | inactive | – | – |
| O=C(Nc1ccc(Oc2ccc(Cl)cc2)c(Cl)c1)c1cc(I)cc(I)c1O | inactive | – | inactive | inactive | inactive | inactive | inactive | 29.8 µM (active) | – | 11.9 µM (active) | – | – | inactive | inactive | – | – | inactive | – | – |
| Cc1cc(O)c(C(C)(C)C)cc1Sc1cc(C(C)(C)C)c(O)cc1C | 43.2 µM (active) | 30.6 µM (active) | inactive | 61 µM (active) | 19.3 µM (active) | 19.3 µM (active) | inactive | 9.67 µM (active) | 30.6 µM (active) | 19.3 µM (active) | 24.3 µM (active) | – | inactive | – | – | – | – | 24.3 µM (active) | inactive |
| CCOc1ccc2nc3cc(N)ccc3c(N)c2c1 | inactive | inactive | inactive | inactive | – | – | inactive | – | inactive | – | – | inactive | – | – | – | – | inactive | – | – |
| NNc1nc(-c2ccc(N)cc2)cs1 | – | inactive | inactive | inactive | inactive | – | inactive | – | – | 15.4 µM (active) | – | inactive | inactive | – | inactive | inactive | – | – | – |
| CCN(C(=O)N(CC)c1ccccc1)c1ccccc1 | – | – | inactive | inactive | – | inactive | inactive | – | inactive | inactive | – | – | inactive | inactive | – | – | – | – | – |
| CCCCCCCCCCCC(=O)NCCCN(C)C | – | inactive | inactive | inactive | – | – | inactive | 19.3 µM (active) | – | 54.5 µM (active) | 54.5 µM (active) | inactive | inactive | 61.1 µM (active) | – | – | – | 68.6 µM (active) | inactive |
| N=C1N=C(N)c2cc3ccccc3cc21 | – | – | inactive | inactive | 27.3 µM (active) | 24.3 µM (active) | inactive | 0.969 µM (active) | – | 21.7 µM (active) | – | – | – | – | – | – | inactive | – | – |
| CS(=O)(=O)CCNCc1ccc(-c2ccc3ncnc(Nc4ccc(OCc5cccc(F)c5)c(Cl)c4)c3c2)o1 | – | 29.8 µM (active) | inactive | inactive | – | inactive | inactive | – | 15 µM (active) | 13.3 µM (active) | 13.3 µM (active) | inactive | inactive | inactive | – | – | inactive | 13.3 µM (active) | inactive |
| COc1cc(-c2nc(NC(=O)c3cc4cc(C)cc(C)c4n3CC(=O)O)sc2CCC2CCCCC2)c(OC)cc1Cl | – | inactive | inactive | 25 µM (active) | – | – | inactive | – | 56 µM (active) | 19.9 µM (active) | 39.7 µM (active) | inactive | inactive | – | inactive | – | – | 56 µM (active) | inactive |
| C/C=C1/C(=O)C[C@H]2[C@@H]3CCC4=CC(=O)CC[C@]4(C)[C@H]3CC[C@]12C | – | – | inactive | inactive | – | inactive | inactive | – | 54.3 µM (active) | – | inactive | – | – | – | – | – | – | – | – |
| CC[C@@]1(O)C(=O)OCc2c1cc1n(c2=O)Cc2cc3c(CN(C)C)c(O)ccc3nc2-1 | – | 1.88 µM (active) | inactive | inactive | – | – | inactive | 1.33 µM (active) | – | inactive | inactive | inactive | inactive | inactive | – | – | inactive | – | – |
